Consider eight compounds from PubChem BioAssay (Tox21).

Values without a mark were called inactive. Records with an inconclusive call do not appear. The source made the active and inactive calls. Unless noted, calls follow the shape of the dose curve; as a rule, active = well fitted curve in the direction sought with a large enough effect in the repeat runs; inconclusive = weak or mixed curves; inactive = no such curve, though single readings can be large; an effect the other way counts as inactive or inconclusive.

The nature of assay [1]: qHTS assay for small molecules that induce genotoxicity in human embryonic kidney cells expressing luciferase-tagged ATAD5 (AID 651632). Also: nearly all actives have a fitted effect of over 15% in size. The procedure, abridged:
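HEK293T cells carrying a luciferase reporter tagged to ATAD5 were exposed to compound or DMSO vehicle for 16 hr at 37C, 5% CO2. Amplite was added, and after 30 min at room temperature luciferase activity was read as a marker of ATAD5 induction.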

A short description of assay [2]: qHTS assay for small molecule agonists of the p53 signaling pathway - cell viability (AID 651633; calls by dose curve; also: nearly all actives have a fitted effect of over 30% in size; also: potency is read from the fitted curve at half-maximal effect). In outline:
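p53RE-bla cells were treated with compound for 16 hours at 37 C. Cytotoxicity was then measured as CellTiter-Glo luminescence after 30 min at room temperature.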

A short description of assay [3]: qHTS assay for small molecule disruptors of the mitochondrial membrane potential - cell viability (AID 720634; calls by dose curve;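 also: human HepG2 liver cancer cells; series mostly up to about 83 µM; nearly all actives have a fitted effect of over 20% in size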). In outline: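 HepG2 cells seeded overnight at 37 C, then exposed to compound or DMSO for 1 hr at 37 C, 5% CO2. m-MPI dye added, then CellTiter-Glo for 30 min at room temperature; viability read as ATP luminescence.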
Assay [4] is described as follows: qHTS assay for small molecule disruptors of the mitochondrial membrane potential (AID 720635). Also: potency is read from the fitted curve at half-maximal effect. The procedure, abridged: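 HepG2 cells exposed to compound 1 hr at 37C, then Mito-MPS dye 30 min. Ratio read of aggregate (540/590 nm) versus monomer (490/535 nm) fluorescence.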
Assay [5] can be described thus: qHTS assay to test for compound auto fluorescence at 590 nm (red) in HepG2 cells (AID 720674). In outline: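 HepG2 cells, 2,000 per well in MEM with 10% FBS, attached overnight at 37 C, then got 23 nL compound or DMSO. After 1 hr at 37 C, 5% CO2, red fluorescence was read at 540/590 nm against Rose Bengal sodium as reference.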
Assay [6] in a line: qHTS assay to test for compound auto fluorescence at 535 nm (green) in HepG2 cells (AID 720675).
Assay [7] can be described thus: qHTS assay to test for compound auto fluorescence at 460 nm (blue) in HEK293 cells (AID 720678). The procedure, abridged:
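Intrinsic compound fluorescence is recorded in live HEK293 cultures after overnight incubation at 37C, 5% CO2, using excitation 405 nm and emission 460 nm. Values are referenced to triamterene.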

The nature of assay [8]: qHTS assay to test for compound auto fluorescence at 590 nm (red) in HEK293 cells (AID 720679). In outline: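 Red autofluorescence, HEK293 cells: 2,000 cells/well; attach 4-5 hr 37C; add 23 nL cpd or DMSO; incubate o/n 37C 5% CO2; read Ex540/Em590; Rose Bengal sodium reference.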
The nature of assay [9]: qHTS assay to test for compound auto fluorescence at 535 nm (green) in HEK293 cells (AID 720680).
Assay [10] can be described thus: qHTS assay to test for compound auto fluorescence at 460 nm (blue) in HEK293 cell free culture (AID 720681). In outline:
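Compounds were added to cell-free DMEM with 10% FBS and fluorescence read directly. The blue channel used 405 nm excitation and 460 nm emission, with triamterene as the reference fluorophore.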

Assay [11] in a line: qHTS assay to test for compound auto fluorescence at 535 nm (green) in HEK293 cell free culture (AID 720682). The procedure, abridged: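 Read-out: 485/535 nm fluorescence intensity, calibrated against fluorescein. Medium only (DMEM + 10% FBS, no cells); test compound or DMSO vehicle added by pintool before plate reading.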
Assay [12] is described as follows: qHTS assay to test for compound auto fluorescence at 590 nm (red) in HEK293 cell free culture (AID 720683). The procedure, abridged:
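Cell-free wells of DMEM with 10% FBS received compound, and intrinsic fluorescence was read at excitation/emission 540/590 nm. Values expressed as equivalence to Rose Bengal sodium.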

Assay [13] can be described thus: qHTS assay to test for compound auto fluorescence at 590 nm (red) in HepG2 cell free culture (AID 720684). The procedure, abridged: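 Compound was pinned into wells holding MEM with 10% FBS and no cells, and red fluorescence was read at Ex/Em 540/590 nm. Signal is expressed as auto fluorescence equivalency relative to Rose Bengal sodium.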
Assay [14] is described as follows: qHTS assay to test for compound auto fluorescence at 460 nm (blue) in HepG2 cell free culture (AID 720685). In outline: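 Compound (23 nL) or DMSO pinned into cell-free MEM with 10% FBS; blue fluorescence read at 405/460 nm excitation/emission, expressed as auto-fluorescence equivalency to triamterene.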
The nature of assay [15]: qHTS assay to test for compound auto fluorescence at 535 nm (green) in HepG2 cell free culture (AID 720686).
Assay [16] is described as follows: qHTS assay to test for compound auto fluorescence at 460 nm (blue) in HepG2 cells (AID 720687). In outline:
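HepG2 cells in MEM with 10% FBS, attached overnight at 37 C, were exposed to compound or DMSO for 1 hr at 37 C, 5% CO2. Blue fluorescence was read at 405/460 nm, with triamterene as reference fluorophore.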

Assay [17] deals with Glucocorticoid receptor (Homo sapiens) (UniProt P04150). Kind of assay: qHTS assay to identify small molecule agonists of the glucocorticoid receptor (GR) signaling pathway (AID 720691; active = well fitted activation curve with a large enough effect in the signal ratio in the repeat runs, not every such curve was filed as active; the % refers to the signal ratio). The procedure, abridged: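 GR-bla HeLa cells (beta-lactamase reporter under glucocorticoid response element) were plated 4 h at 37 C/5% CO2, given compounds in DMSO, and incubated 18 h at 37 C. LiveBLAzer B/G FRET substrate was added for 2 h at room temperature, then fluorescence intensity read.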
Chain of Glucocorticoid receptor (Homo sapiens) (P04150 whole entry, looked up): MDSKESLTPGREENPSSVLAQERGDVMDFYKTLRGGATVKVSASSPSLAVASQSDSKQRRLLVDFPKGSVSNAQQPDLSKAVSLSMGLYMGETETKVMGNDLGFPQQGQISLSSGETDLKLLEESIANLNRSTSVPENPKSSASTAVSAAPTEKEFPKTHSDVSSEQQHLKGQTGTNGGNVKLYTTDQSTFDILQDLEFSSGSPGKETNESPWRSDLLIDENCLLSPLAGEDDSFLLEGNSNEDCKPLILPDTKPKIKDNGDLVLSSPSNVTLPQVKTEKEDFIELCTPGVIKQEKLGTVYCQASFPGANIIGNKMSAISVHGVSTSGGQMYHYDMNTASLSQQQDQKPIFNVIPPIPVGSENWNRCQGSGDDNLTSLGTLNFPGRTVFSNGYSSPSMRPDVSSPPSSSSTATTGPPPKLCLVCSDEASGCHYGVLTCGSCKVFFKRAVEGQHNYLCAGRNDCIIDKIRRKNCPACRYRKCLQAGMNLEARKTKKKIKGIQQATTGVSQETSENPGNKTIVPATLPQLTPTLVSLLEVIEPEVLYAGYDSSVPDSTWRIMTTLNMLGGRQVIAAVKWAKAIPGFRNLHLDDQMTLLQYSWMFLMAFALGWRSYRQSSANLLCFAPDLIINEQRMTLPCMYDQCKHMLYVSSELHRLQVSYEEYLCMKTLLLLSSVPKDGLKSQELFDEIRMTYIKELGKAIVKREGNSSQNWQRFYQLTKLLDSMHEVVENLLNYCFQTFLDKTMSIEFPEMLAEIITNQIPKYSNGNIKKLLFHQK

Assay [18] can be described thus: qHTS assay for small molecules that induce genotoxicity in human embryonic kidney cells expressing luciferase-tagged ATAD5 - cell viability (AID 651634; calls by dose curve; also: nearly all actives have a fitted effect of over 25% in size). The procedure, abridged:
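HEK293T cells expressing luciferase-tagged ATAD5 were exposed to compound or DMSO for 15.5 hr at 37C, 5% CO2. Viability was then read as live-cell protease activity by CellTiter-Fluor fluorescence after 30 min at 37C.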

Assay [19] addresses Glucocorticoid receptor (Homo sapiens) (UniProt P04150). Kind of assay: qHTS assay to identify small molecule antagonists of the glucocorticoid receptor (GR) signaling pathway (AID 720692; active = well fitted inhibition curve with a large enough effect in the signal ratio in the repeat runs, not every such curve was filed as active; the % refers to the signal ratio). The procedure, abridged:
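GR-bla HeLa cells (beta-lactamase reporter under glucocorticoid response element) were pre-plated 4 h at 37 C, treated with compounds plus 5 nM dexamethasone (final) for 18 h, then read by LiveBLAzer B/G FRET fluorescence after 2 h.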

Turning to `CC(=O)OCC1=C(C(=O)O)N2C(=O)[C@@H](NC(=O)CSc3ccncc3)[C@H]2SC1`, the Potency result in [1], in [2], in [4], in assay [7], in assay [10] and in assay [14] was “inactive” each time. The Potency entry in assay [16] and in [17] was “inactive” each time. The compound was called inactive in assay [3], in assay [5], in [6], in assay [8], in assay [9] and in assay [11]. For the same compound, the compound was called inactive in assay [12], in [13] and in assay [15].

Turning to `CCCCCCCCCCCCCOS(=O)(=O)O`, the Potency entry in assay [1], in [18], in [7], in assay [14] and in assay [16] was “inactive” each time. Further, the Potency in [2] is 68.6 µM (active). Moreover, the compound was called inactive in assay [3], in [5], in assay [6], in assay [8], in assay [9] and in assay [11]. Further, the outcome in assay [12], in [13] and in assay [15] was inactive.

For `CC(CN(CCN(CC(C)OCCO)CC(C)OCCO)CC(C)OCCO)OCCO` (stereo not given), the Potency entry in [1], in [2], in assay [7], in [10], in assay [14] and in [16] was “inactive” each time. Further, the outcome in assay [3], in assay [5], in assay [6], in assay [8], in [9] and in [11] was inactive. In addition, the compound was classed as inactive in assay [12], in assay [13] and in [15].

Regarding `c1ccc(CCCc2ccncc2)cc1`, the Potency result in assay [1], in [2], in assay [18], in assay [7], in assay [10] and in assay [14] was “inactive” each time. Further, the Potency result in [16] and in assay [17] was “inactive” in each case. For the same compound, the compound was called inactive in assay [3], in assay [5], in assay [6], in assay [8], in assay [9] and in [11]. Also, the outcome in assay [12] and in assay [15] was inactive. In addition, the Potency in [4] is 10.9 µM (active).

Consider `O=C(c1ccccc1)C1CCC1`, for which the Potency result in [1], in assay [2], in assay [4], in assay [7], in assay [10] and in [14] was “inactive” in each case. Besides, the Potency entry in assay [16] and in assay [17] was “inactive” in each case. The call in [3], in assay [5], in assay [6], in [8], in assay [9] and in assay [11] was inactive. Besides, the compound was classed as inactive in [12], in assay [13] and in [15].

Take `CCCCCCCCCCCCCC(=O)OCC(O)CO` (stereo not given): the Potency entry in assay [1], in assay [2], in assay [18], in [7], in assay [10] and in [14] was “inactive” each time. Also, the Potency result in assay [16] and in assay [17] was “inactive” throughout. Besides, the result in assay [3], in assay [5], in assay [6], in [8], in assay [9] and in [11] was inactive. The result in assay [12], in assay [13] and in assay [15] was inactive.

As for `CCOC(=O)c1ccc(NC(=O)CN2CCCCC2)cc1`, the Potency entry in assay [1], in assay [2], in assay [4], in assay [7], in assay [10] and in [14] was “inactive” throughout. Moreover, the Potency entry in assay [16], in assay [17] and in [19] was “inactive” throughout. For the same compound, the compound was classed as inactive in assay [3], in [5], in assay [6], in assay [8], in assay [9] and in assay [11]. Further, the compound was called inactive in [12] and in assay [15].

With `CC(C)(C)C(O)/C=C/c1ccc2c(c1)OCO2` (stereo not given), the Potency result in assay [1], in [2], in [18], in assay [7], in assay [14] and in assay [16] was “inactive” in each case. Moreover, the outcome in assay [3], in assay [5], in assay [6], in [8], in [9] and in [11] was inactive. In addition, the result in assay [12], in assay [13] and in assay [15] was inactive.
